Reference: the supplement of paper PMC13094657
± gives the standard deviation of the averaged measurements.

tested on: MDA-MB-231; assay: cell viability relative to vehicle unstimulated control (fraction); higher = more viable cells; conditions: pre-treatment time: 18 h then 24 h IFNg/TNF
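Also: viability of the cells left after supernatant collection, read with Deep Blue dye added for 4 h, as absorbance at 570 nm minus 600 nm.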

SMILES	cell viability
CC1=CC[C@@H](C(C)(C)O)CC1 [α terpineol (mixed)] (compound dose: 10 uM)	0.977 ± 0.065
C=C1C(=O)O[C@H]2C[C@@H](C)[C@@H]3[C@@H](OC(C)=O)C[C@H](O)[C@@]3(C)[C@@H](OC(C)=O)[C@H]12 [Britannin] (compound dose: 10 uM)	1.01 ± 0.043
CC(=O)OC(CC12C3C(C(C)C)CCC1(C)C1CCC4(CCCC42)N3C1)C(=O)C1(C)COC2(C)CCC1O2 (stereo not given) [Daphniphylline] (compound dose: 10 uM)	1.01 ± 0.027
COc1cc(C(C)=O)cc(OC)c1O [Acetosyringone] (compound dose: 10 uM)	1.05 ± 0.032
CC(CC(=O)C[C@@H](C)[C@H]1CC(=O)[C@@]2(C)C3=C(C(=O)[C@@H](O)[C@]12C)[C@@]1(C)CC[C@H](O)C(C)(C)[C@@H]1C[C@@H]3O)C(=O)O (stereo not given in full) [Ganoderic acid G] (compound dose: 10 uM)	1.1 ± 0.058
CC(=O)OC(CC(C)C1=C2C[C@H](O)C3[C@@]4(C)CCC(=O)C(C)(C)C4CC[C@]3(C)[C@@]2(C)CC1)C1OC1(C)C (stereo not given in full) [Alisol B 23-acetate] (compound dose: 10 uM)	1.05 ± 0.034
C=C1C(=O)O[C@@H]2[C@H]3C(C)=CC[C@@]34O[C@@]4(C)CC[C@@H]12 [Arglabin] (compound dose: 10 uM)	1.01 ± 0.041
C[C@H](C[C@H](O)[C@H]1OC1(C)C)C1=C2C[C@H](O)[C@H]3[C@@]4(C)CCC(=O)C(C)(C)[C@@H]4CC[C@]3(C)[C@@]2(C)CC1 [Alisol B] (compound dose: 10 uM)	0.865 ± 0.13
CC(=O)OC[C@H]1O[C@@H](OC[C@H]2O[C@@H](OC(=O)[C@]34CCC(C)(C)C[C@H]3C3=CC[C@@H]5[C@@]6(C)CC[C@H](O[C@@H]7OC[C@H](O)[C@H](O)[C@H]7O[C@@H]7O[C@H](CO)[C@@H](O)[C@H](O)[C@H]7O)C(C)(C)[C@@H]6CC[C@@]5(C)[C@]3(C)CC4)[C@H](O)[C@@H](O)[C@@H]2O)[C@H](O)[C@@H](O)[C@@H]1O[C@@H]1O[C@@H](C)[C@H](O)[C@@H](O)[C@H]1O [Acanthopanaxoside B] (compound dose: 10 uM)	1.095 ± 0.0013
CC1(C)CC[C@]2(C(=O)O)CC[C@]3(C)C(=CC[C@@H]4[C@@]5(C)CC[C@H](O[C@@H]6O[C@H](C(=O)O)[C@@H](O)[C@H](O)[C@H]6O[C@@H]6O[C@H](CO)[C@@H](O)[C@H](O)[C@H]6O)C(C)(C)[C@@H]5CC[C@]43C)[C@@H]2C1 [Zingibroside R1] (compound dose: 10 uM)	1.19 ± 0.15
COc1ccc2cc1Oc1ccc(cc1)C[C@H]1c3cc(c(OC)cc3CCN1C)Oc1c(OC)c(OC)cc3c1[C@H](C2)N(C)CC3 [Tetrandrine] (compound dose: 10 uM)	1.047 ± 0.0084
C[C@H](CC[C@@H](O[C@@H]1O[C@H](CO[C@@H]2O[C@H](CO)[C@@H](O)[C@H](O)[C@H]2O)[C@@H](O)[C@H](O)[C@H]1O[C@@H]1O[C@H](CO)[C@@H](O)[C@H](O)[C@H]1O)C(C)(C)O)[C@H]1CC[C@@]2(C)[C@@H]3CC=C4[C@@H](CC[C@H](O[C@@H]5O[C@H](CO)[C@@H](O)[C@H](O)[C@H]5O)C4(C)C)[C@]3(C)[C@H](O)C[C@]12C [Siamenoside I] (compound dose: 10 uM)	1.14 ± 0.34
CC(CC(=O)C[C@@H](C)[C@H]1CC(=O)[C@@]2(C)C3=C(C(=O)C[C@]12C)[C@@]1(C)CC[C@H](O)C(C)(C)[C@@H]1C[C@@H]3O)C(=O)O (stereo not given in full) [Ganoderic acid B] (compound dose: 10 uM)	0.95 ± 0.032
C[C@@H]1O[C@@H](O[C@H]2[C@H](OC(=O)[C@]34CCC(C)(C)C[C@H]3C3=CC[C@@H]5[C@@]6(C)C[C@H](O)[C@H](O[C@@H]7O[C@H](CO)[C@@H](O)[C@H](O)[C@H]7O)[C@@](C)(CO)[C@@H]6CC[C@@]5(C)[C@]3(C)C[C@H]4O)OC[C@H](O)[C@@H]2O)[C@H](O)[C@H](O)[C@H]1O[C@@H]1OC[C@@H](O)[C@H](O[C@@H]2OC[C@](O)(CO)[C@H]2O)[C@H]1O [Polygalacin D] (compound dose: 10 uM)	0.821 ± 0.05
CC(=O)O[C@H]1C(=O)[C@@]2(C)[C@H]([C@H](OC(=O)c3ccccc3)[C@]3(O)C[C@H](OC(=O)[C@H](O)[C@@H](NC(=O)c4ccccc4)c4ccccc4)C(C)=C1C3(C)C)[C@]1(OC(C)=O)CO[C@@H]1C[C@@H]2O [7-epi-Taxol] (compound dose: 10 uM)	0.791 ± 0.032
C=C1C(=O)O[C@H]2[C@H]1CC/C(C)=C/CC[C@@]1(C)O[C@@H]21 [Parthenolide] (compound dose: 10 uM)	0.933 ± 0.034
O[C@@H]1[C@@H](O)[C@@H](OC/C=C/c2ccccc2)O[C@H](CO[C@@H]2OC[C@H](O)[C@H](O)[C@H]2O)[C@H]1O [Rosavin] (compound dose: 10 uM)	1.003 ± 0.0045
CC1(C)[C@@H](O[C@H]2O[C@H](C(=O)O)[C@@H](O)[C@H](O)[C@H]2O[C@@H]2O[C@H](C(=O)O)[C@@H](O)[C@H](O)[C@H]2O)CC[C@]2(C)[C@H]3C(=O)C=C4[C@@H]5C[C@@](C)(C(=O)O)CC[C@]5(C)CC[C@@]4(C)[C@]3(C)CC[C@@H]12 [Glycyrrhizic acid] (compound dose: 10 uM)	1.05 ± 0.075

SMILES	cell viability
CC(CCC(OC1OC(CO)C(O)C(O)C1OC1OC(CO)C(O)C(O)C1O)C(C)(C)O)C1CCC2(C)C3CC=C4C(CCC(OC5OC(COC6OC(CO)C(O)C(O)C6O)C(O)C(O)C5O)C4(C)C)C3(C)C(O)CC12C (stereo not given) [Mogroside IV] (compound dose: 10 uM)	0.996 ± 0.11
C=C1C[C@@]23CC[C@H]4[C@@](C)(CCC[C@@]4(C)C(=O)O[C@@H]4O[C@H](CO)[C@@H](O)[C@H](O)[C@H]4O)[C@@H]2CC[C@]1(O[C@@H]1O[C@H](CO)[C@@H](O)[C@H](O)[C@H]1O[C@@H]1O[C@H](CO)[C@@H](O)[C@H](O)[C@H]1O)C3 [Stevioside] (compound dose: 10 uM)	1.05 ± 0.015
C=C1C(=O)O[C@@H]2/C=C(\C)C[C@@H]3C=C(C[C@H](OC(=O)/C(C)=C\C)[C@@H]12)C(=O)O3 [Scabertopin] (compound dose: 10 uM)	0.873 ± 0.022
CC(C)=CCC[C@@H](C(=O)O)[C@H]1CC[C@@]2(C)C3=CC[C@H]4C(C)(C)[C@@H](O)CC[C@]4(C)C3=CC[C@]12C [3-Dehydrotrametenolic acid] (compound dose: 10 uM)	1.01 ± 0.045
CC(CCC(OC1OC(COC2OC(CO)C(O)C(O)C2O)C(O)C(O)C1OC1OC(CO)C(O)C(O)C1O)C(C)(C)O)C1CCC2(C)C3CC=C4C(CCC(OC5OC(COC6OC(CO)C(O)C(O)C6O)C(O)C(O)C5O)C4(C)C)C3(C)C(=O)CC12C (stereo not given) [11-oxo-mogroside V] (compound dose: 10 uM)	1.1 ± 0.12
CC1(C)C[C@@H](O)[C@]2(C)CC[C@]3(C)C(=CC[C@@H]4[C@@]5(C)CC[C@H](O)[C@](C)(CO)[C@@H]5CC[C@]43C)[C@@H]2C1 [Soyasapogenol B] (compound dose: 10 uM)	1.02 ± 0.018
CC(=O)O[C@@]1(C)C[C@@H](O)[C@]2(O)C=CO[C@@H](O[C@@H]3O[C@H](CO)[C@@H](O)[C@H](O)[C@H]3O)[C@@H]21 [8-O-Acetylharpagide] (compound dose: 10 uM)	0.9 ± 0.067
O=C(O)C1=CO[C@@H](O[C@@H]2O[C@H](CO)[C@@H](O)[C@H](O)[C@H]2O)[C@H]2[C@@H]1C=C[C@]2(O)CO [Monotropein] (compound dose: 10 uM)	0.866 ± 0.046
CC(C)=CCC/C(C)=C/C=O [Citral] (compound dose: 10 uM)	0.922 ± 0.019
C=C1C[C@]23C[C@@]1(O)CC[C@H]2[C@@]12C=C[C@H](O)[C@@](C)(C(=O)O1)[C@H]2[C@@H]3C(=O)O [Gibberellic acid] (compound dose: 10 uM)	0.951 ± 0.013
C[C@@H]1CC[C@H]2C(C)(C)[C@H]3C[C@@]12CC[C@@]3(C)O [Cedrol] (compound dose: 10 uM)	0.977 ± 0.06
C=C[C@]1(C)CC[C@@H](C(=C)C)C[C@H]1C(=C)C [β-Elemene] (compound dose: 10 uM)	0.939 ± 0.071
CC1(C)CC[C@]2(C(=O)O)CC[C@]3(C)C(=CC[C@@H]4[C@@]5(C)CCC(=O)C(C)(C)[C@@H]5CC[C@]43C)[C@@H]2C1 [Oleanonic acid] (compound dose: 10 uM)	0.957 ± 0.031
CO[C@@H]1C=C2[C@@H]3CC(C)(C)CC[C@]3(CO)[C@H](O)C[C@@]2(C)[C@]2(C)CC[C@H]3[C@](C)(CO)[C@@H](O[C@@H]4O[C@H](C)[C@H](O)[C@H](O[C@@H]5O[C@H](CO)[C@@H](O)[C@H](O)[C@H]5O)[C@H]4O)CC[C@]3(C)[C@@H]12 [Saikosaponin B4] (compound dose: 10 uM)	1.12 ± 0.026
CC1(C)C2CC=C(C=O)C1C2 (single isomer, unassigned; (-)) [(-)-Myrtenal] (compound dose: 10 uM)	0.988 ± 0.056
C[C@H]1COC2=C1C(=O)C(=O)c1c2ccc2c1CCCC2(C)C [Cryptotanshinone] (compound dose: 10 uM)	0.885 ± 0.048
C=C1CCC[C@]2(C)C[C@]3(O)OC(=O)C(C)=C3C[C@@H]12 [Atractylenolide III] (compound dose: 10 uM)	1.015 ± 0.0091
